From PubChem BioAssay (NCI)
This is part of a sample that, as a whole, favours compounds with a hit. Of some 79,000 tested, about 15% had one in any assay. Unmarked numbers belong to inactive results. The source made the active and inactive calls. No stated cut-off is given here; in the data, active means growth inhibition above about 70%; inactive means the rest. Where a SMILES comes first, the peptide text is derived from it. The star is where a group is joined. Cbz = O=C(OCc1ccccc1)*; OBn = c1ccc(CO*)cc1

Assay: NCI Yeast Anticancer Drug Screen. Data for the cln2 rad14 strain (AID 165);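 further: 0% = growth equal to vehicle treated cultures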
Conditions: S. cerevisiae cln2 rad14 strain, hits give high values; at 50.0 µM unless noted
Outline: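 Relative to vehicle controls, growth inhibition of compound-treated cln2 rad14 yeast was recorded.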

SMILES | growth inhibition
c1ccc(C2(c3ccc(C4(c5ccccc5)Oc5ccccc5S4)[nH]3)Oc3ccccc3S2)cc1 (stereo not given) | 11.6%
COc1cccc(C#CC(=O)O)c1 | -5.35%
Nc1nc(N)c(N=O)c(Nc2ccccc2)n1 | 0.45%
C=C1C(=O)OC2/C=C(\C)C(O)CCC(C)(O)CC(OC(=O)/C(C)=C/C)C12 (stereo not given) | 17.4%
NC(CSCCB(O)O)C(=O)O (stereo not given) | -14.6%
Cc1ccc2nc(Sc3c([N+](=O)[O-])ncn3C)[nH]c2c1 | 5.75%
CC(=O)c1ccccc1NC=O | -40.9%
CNc1cc([N+](=O)[O-])ccc1Br | -2.95%
CC(Cl)S(=O)(=O)c1ccccc1 (stereo not given) | -42.5%
CCC(C)C(NC(=O)C1CSC(C)(C)N1C=O)C(=O)OC1CCCCC1 (stereo not given) | -13.2%
O=C(NSN1CCOCC1)c1ccccc1 | -45.6%
Cc1cnc2ccccc2c1/C=C/c1ccc(N(C)C)cc1 | -121%
Cn1c(=O)c(C(=O)Nc2nc(C34CC5CC(CC(C5)C3)C4)cs2)c(O)c2ccccc21 | 11.1%
CCOC(=O)N1CCc2cc(OC)c(OC)cc2C1Cc1ccc(OC)c(OC)c1 (stereo not given) | 12%
CCC(SC(CC)(CC)C(=O)O)C(N)=O (stereo not given) | -23%
CC(=O)OCC(O)CS(=O)c1ccc(C)cc1 (stereo not given) | -30.6%
CC1(C)CC[C@]2(C(=O)O)CC[C@]3(C)C(=CC[C@@H]4[C@@]5(C)CC[C@H](OC6OC(CO)C(O)C(O)C6O)C(C)(C)[C@@H]5CC[C@]43C)[C@@H]2C1 (stereo not given in full) | 74.2% (active)
O=C(NC1c2ccccc2Oc2ccccc21)OCCI | 13.3%
COc1ccc(N=N/C(=N/NC(=O)c2cc(Cl)ccc2C(=O)c2ccccc2)c2ccc(N(CCC#N)CCC#N)cc2C)cc1 | 12.5%
N#CCN1CCc2ccccc2C1 | -33.9%

SMILES | growth inhibition
Cc1nc2c3c(ccc2[nH]c1=O)C(=O)c1ccccc1C3=O | 16.9%
Cc1ccc(N2C(=O)C3CSCN3C2=O)cc1 (stereo not given) | 4.9%
Cc1ccc(-c2ccc(C)cc2C(=O)O)c(C(=O)O)c1 | -28.1%
CC(CC(O)C(=O)O)CC(C)(C)C (stereo not given) | -7.3%
N#Cc1sc2c(c1OC(=O)c1cccs1)c(=O)n(-c1ccccc1)c(=S)n2-c1ccccc1 | -5.55%
O=C(O)c1nc2ccccc2nc1C(=O)O | -17.6%
CC1(C)C2CCC3(C2)CS(=O)(=O)N2OC231 (stereo not given) | -20.1%
O=C(Cc1ccccc1)SC(=O)Cc1ccccc1 | -8.9%
COC(=O)c1cc(NC(=O)Nc2cccc(C(C)=O)c2)cc(C(=O)OC)c1 | -10.2%
COC(=O)C(Cc1ccc(O)cc1)NC(=O)C(CC(=O)OCc1ccccc1)NC(=O)OCc1ccccc1 (stereo not given) (Cbz-Asp(OBn)-Tyr-OMe; configuration not given here) | -3.45%
CC(=O)c1cccc(N=NN(C)C)c1 | 6.35%
COC(=O)C1Cc2c([nH]c3ccccc23)C=N1 (stereo not given) | 45.5%
CC(C)c1cccc(C(C)C)c1NC(=O)N1CCCCC1 | 3.85%
O=C(O)CC(O)(CC(=O)O)C(=O)O | 3.65%
Nc1c(F)cc(I)cc1F | -43%
CC(=O)OCCOCNC(=S)N/N=C(\C)c1ccco1 | 3.8%
c1ccc2c(c1)Cc1cc3ccccc3cc1C2 | 0.75%
CN(C)c1cccc2c(S(=O)(=O)NCCCNCCN)cccc12 | 24.4%
O=C(O)c1ccc(NCC(O)COc2ccc([N+](=O)[O-])cc2)cc1 (stereo not given) | 5.4%
CCCCCCCCN1C(=O)CCC1=O | 0.5%

Assay: NCI Yeast Anticancer Drug Screen. Data for the bub3 strain (AID 167)
Conditions: S. cerevisiae bub3 mutant strain, hits give high values; at 50.0 µM unless noted
Outline: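 Mutant yeast screening strain plus compound; vehicle-treated cultures serve as the 0% inhibition reference.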

SMILES | growth inhibition
c1ccc(C2(c3ccc(C4(c5ccccc5)Oc5ccccc5S4)[nH]3)Oc3ccccc3S2)cc1 (stereo not given) | -16.7%
COc1cccc(C#CC(=O)O)c1 | -21.9%
Nc1nc(N)c(N=O)c(Nc2ccccc2)n1 | 41.6%
C=C1C(=O)OC2/C=C(\C)C(O)CCC(C)(O)CC(OC(=O)/C(C)=C/C)C12 (stereo not given) | 3.7%
NC(CSCCB(O)O)C(=O)O (stereo not given) | -5%
Cc1ccc2nc(Sc3c([N+](=O)[O-])ncn3C)[nH]c2c1 | -20.7%
CC(=O)c1ccccc1NC=O | -15.3%
CNc1cc([N+](=O)[O-])ccc1Br | 7.5%
CC(Cl)S(=O)(=O)c1ccccc1 (stereo not given) | 8.35%
CCC(C)C(NC(=O)C1CSC(C)(C)N1C=O)C(=O)OC1CCCCC1 (stereo not given) | -4.9%
O=C(NSN1CCOCC1)c1ccccc1 | 2.5%
Cc1cnc2ccccc2c1/C=C/c1ccc(N(C)C)cc1 | 14.1%
Cn1c(=O)c(C(=O)Nc2nc(C34CC5CC(CC(C5)C3)C4)cs2)c(O)c2ccccc21 | -10%
CCOC(=O)N1CCc2cc(OC)c(OC)cc2C1Cc1ccc(OC)c(OC)c1 (stereo not given) | 1.95%
CCC(SC(CC)(CC)C(=O)O)C(N)=O (stereo not given) | -6%
CC(=O)OCC(O)CS(=O)c1ccc(C)cc1 (stereo not given) | -16.1%
CC1(C)CC[C@]2(C(=O)O)CC[C@]3(C)C(=CC[C@@H]4[C@@]5(C)CC[C@H](OC6OC(CO)C(O)C(O)C6O)C(C)(C)[C@@H]5CC[C@]43C)[C@@H]2C1 (stereo not given in full) | 82.4% (active)
O=C(NC1c2ccccc2Oc2ccccc21)OCCI | -14%
COc1ccc(N=N/C(=N/NC(=O)c2cc(Cl)ccc2C(=O)c2ccccc2)c2ccc(N(CCC#N)CCC#N)cc2C)cc1 | -11.9%
N#CCN1CCc2ccccc2C1 | -11.7%

SMILES | growth inhibition
Cc1nc2c3c(ccc2[nH]c1=O)C(=O)c1ccccc1C3=O | 13.9%
Cc1ccc(N2C(=O)C3CSCN3C2=O)cc1 (stereo not given) | 9%
Cc1ccc(-c2ccc(C)cc2C(=O)O)c(C(=O)O)c1 | -2.5%
CC(CC(O)C(=O)O)CC(C)(C)C (stereo not given) | 22.3%
N#Cc1sc2c(c1OC(=O)c1cccs1)c(=O)n(-c1ccccc1)c(=S)n2-c1ccccc1 | 25.8%
O=C(O)c1nc2ccccc2nc1C(=O)O | -7.95%
CC1(C)C2CCC3(C2)CS(=O)(=O)N2OC231 (stereo not given) | -26.9%
O=C(Cc1ccccc1)SC(=O)Cc1ccccc1 | 39.4%
COC(=O)c1cc(NC(=O)Nc2cccc(C(C)=O)c2)cc(C(=O)OC)c1 | 37.6%
COC(=O)C(Cc1ccc(O)cc1)NC(=O)C(CC(=O)OCc1ccccc1)NC(=O)OCc1ccccc1 (stereo not given) (Cbz-Asp(OBn)-Tyr-OMe; configuration not given here) | -21.4%
CC(=O)c1cccc(N=NN(C)C)c1 | 40.2%
COC(=O)C1Cc2c([nH]c3ccccc23)C=N1 (stereo not given) | 14.8%
CC(C)c1cccc(C(C)C)c1NC(=O)N1CCCCC1 | -1.65%
O=C(O)CC(O)(CC(=O)O)C(=O)O | -0.25%
Nc1c(F)cc(I)cc1F | 10.2%
CC(=O)OCCOCNC(=S)N/N=C(\C)c1ccco1 | -4.95%
c1ccc2c(c1)Cc1cc3ccccc3cc1C2 | -33.2%
CN(C)c1cccc2c(S(=O)(=O)NCCCNCCN)cccc12 | -21.2%
O=C(O)c1ccc(NCC(O)COc2ccc([N+](=O)[O-])cc2)cc1 (stereo not given) | -3.55%
CCCCCCCCN1C(=O)CCC1=O | -14.9%
